Measured values as given in ChEMBL document CHEMBL4513146, “CO-ADD screening of Karazin Kharkiv National University (Ukraine) compounds”.
Potency and affinity values are given separately.

Tests used:
Staphylococcus aureus = conditions: Concentration 32 ug.mL-1;; ASSAY_TEST Inhibition of Bacterial Growth; detection method Absorption (OD600); MEDIA CAMHB; plate type 384well; NBS; CORNING #3640; time 18 hr
Escherichia coli = conditions: Concentration 32 ug.mL-1;; ASSAY_TEST Inhibition of Bacterial Growth; detection method Absorption (OD600); MEDIA CAMHB; plate type 384well; NBS; CORNING #3640; time 18 hr

`CSc1cccc(NC(=O)Cn2nc3ccc(SC(C)(C)C)nn3c2=O)c1` showed an Inhibition (Staphylococcus aureus) of -2.88% and an Inhibition (Escherichia coli) of 1.52%.

With `Cc1ccc(-c2ccc3nn(CC(=O)Nc4ccc(C#N)cc4)c(=O)n3n2)cc1C` the Inhibition (Staphylococcus aureus) was 8.65% and the Inhibition (Escherichia coli) was 0.46%.

In the case of `Cc1cc2nn(CC(=O)N3CCOCC3)c(=O)n2c(Nc2ccc(C)c(F)c2)n1`, the Inhibition (Staphylococcus aureus) is reported as 15.64% and the Inhibition (Escherichia coli) is reported as -0.78%.

For `COc1ccc(NC(=O)Cn2nc3ccc(SC(C)C)nn3c2=O)cc1OC`, the Inhibition (Staphylococcus aureus) was -2.31% and the Inhibition (Escherichia coli) was 0.47%.

In the case of `CCOc1ccc(-n2ccn3c(SCC(=O)c4ccccc4)nnc3c2=O)cc1`, the Inhibition (Staphylococcus aureus) is reported as 6.87% and the Inhibition (Escherichia coli) is reported as 1.63%.

In the case of `CCOc1ccc(-n2ccn3c(SCC#N)nnc3c2=O)cc1`, the Inhibition (Staphylococcus aureus) is reported as 8.92% and the Inhibition (Escherichia coli) is reported as 2.37%.

In the case of `Cc1ccc(C)c(CSc2nnc3c(=O)n(-c4ccc(F)c(F)c4)ccn23)c1`, the Inhibition (Staphylococcus aureus) is reported as 21.94% and the Inhibition (Escherichia coli) is reported as -0.2%.

For `CCc1nnc2c(S(=O)(=O)N(Cc3cc(F)cc(F)c3)c3cccc(F)c3)cccn12`, the Inhibition (Staphylococcus aureus) was 2.06% and the Inhibition (Escherichia coli) was -5.05%.

`Cc1cc(C)c(NC(=O)Cn2nc3c(Sc4cccc(F)c4)nccn3c2=O)c(C)c1` was tested, and the Inhibition (Staphylococcus aureus) was 9.93% and the Inhibition (Escherichia coli) was -1.39%.

`COc1ccc(-c2cc3c4nn(CC(=O)Nc5cc(Cl)ccc5C)c(=O)n4ccn3n2)cc1` showed an Inhibition (Staphylococcus aureus) of 5.04% and an Inhibition (Escherichia coli) of 1.53%.

In the case of `Cc1nnc2c(S(=O)(=O)N(Cc3cccc(F)c3)c3cccc(F)c3)cccn12`, the Inhibition (Staphylococcus aureus) is reported as 18.57% and the Inhibition (Escherichia coli) is reported as 0.97%.

`O=C(Cn1nc2c(SCc3ccccc3)nccn2c1=O)NC1CCCC1` was tested, and the Inhibition (Staphylococcus aureus) was -2.71% and the Inhibition (Escherichia coli) was 0.2%.

Work on `Cc1cc(C)cc(NC(=O)Cn2nc3c(N4CCCC4)nccn3c2=O)c1` yielded an Inhibition (Staphylococcus aureus) of 12.35% and an Inhibition (Escherichia coli) of -0.75%.

Work on `COc1ccc(-c2cc3c4nn(CC(=O)Nc5ccc(C)cc5C)c(=O)n4ccn3n2)cc1` yielded an Inhibition (Staphylococcus aureus) of 1.83% and an Inhibition (Escherichia coli) of 2.27%.

`Cc1cc(C)cc(N(Cc2ccc(F)cc2)S(=O)(=O)c2cccn3cnnc23)c1` gave an Inhibition (Staphylococcus aureus) of -4.06% and an Inhibition (Escherichia coli) of -5.96%.

Work on `CCc1nnc2ccc(S(=O)(=O)N(Cc3ccc(OC)cc3)c3cccc(F)c3)cn12` yielded an Inhibition (Staphylococcus aureus) of -1.45% and an Inhibition (Escherichia coli) of -12.26%.

In the case of `Cc1ccc(Sc2nccn3c(=O)n(CC(=O)Nc4cccc(Cl)c4)nc23)c(C)c1`, the Inhibition (Staphylococcus aureus) is reported as 9.86% and the Inhibition (Escherichia coli) is reported as -3.61%.
